# Reference: PubChem BioAssay (NCATS)
# Values joined by “and” are separate entries in the source; they are usually repeats but may differ in a detail not shown here. Identical values can stand only once. Results filed as inconclusive are left out. A call without a number means that no potency is given here. Active and inactive are the calls of the source. Calls come from the whole dose curve; as a rule, active = well fitted curve in the direction sought with a large enough effect; inconclusive = small, poorly fitted or top-dose-only effect, or another doubt; inactive = no such curve, though single readings can be large; an effect the other way counts as inactive or inconclusive.
# How the values were obtained:
# [1] = qHTS for Inhibitors of the Aldehyde Dehydrogenase Family (ALDH1A2, ALDH1A3, ALDH2, ALDH3A1) (AID 2061307); note: nearly all actives have a fitted effect of over 50% in size; for potency: test system not described further here; potency is the fitted concentration of half-maximal effect
# [2] = biological target: Retinaldehyde dehydrogenase 3 (Homo sapiens) (UniProt P47895); experiment: qHTS for Inhibitors of the Aldehyde Dehydrogenase Family (ALDH1A3) Confirmatory screens (AID 2061311); note: nearly all actives have a fitted effect of over 60% in size; note: potency is the fitted concentration of half-maximal effect
# [3] = biological target: Retinal dehydrogenase 2 (Homo sapiens) (UniProt O94788); experiment: qHTS for Inhibitors of the Aldehyde Dehydrogenase Family (ALDH1A2) Confirmation screens (AID 2061314); note: nearly all actives have a fitted effect of over 65% in size; note: potency is the fitted concentration of half-maximal effect
# [4] = biological target: Aldehyde dehydrogenase 1A1 (Homo sapiens) (UniProt P00352); experiment: qHTS for Inhibitors of the Aldehyde Dehydrogenase Family (ALDH1A1) Confirmatory screens (AID 2061316); note: nearly all actives have a fitted effect of over 65% in size; note: potency is the fitted concentration of half-maximal effect
# [5] = biological target: Retinaldehyde dehydrogenase 3 (Homo sapiens) (UniProt P47895); experiment: qHTS for Inhibitors of the Aldehyde Dehydrogenase Family (ALDH1A3) Primary screen (AID 2061315)
# [6] = biological target: Aldehyde dehydrogenase, mitochondrial (Homo sapiens) (UniProt P05091); experiment: qHTS for Inhibitors of the Aldehyde Dehydrogenase Family (ALDH2) Primary screen (AID 2061308); note: nearly all actives have a fitted effect of over 55% in size; note: potency is the fitted concentration of half-maximal effect
smiles,measurement,setting,value
COc1ccc(-n2c(C)c(C(C)=O)c3cc(OC(=O)c4ccc(C)cc4)ccc32)cc1,Potency,[1],inactive
same,Potency,[2],inactive
same,Potency,[3],inactive
same,Potency,[4],inactive
CC(=O)Nc1cccc(OCc2cccc(C3Nc4ccccc4C(=O)N3Cc3ccco3)c2)c1 (stereo not drawn),Potency,[1],7.94 µM (active)
same,Potency,[2],10 µM (active)
same,Potency,[5],inactive
same,Potency,[4],7.12 µM (active)
CC(=O)c1c(C)n(-c2cccc(C)c2)c2ccc(OC(=O)COc3ccccc3)cc12,Potency,[1],inactive
same,Potency,[2],inactive
same,Potency,[3],inactive
same,Potency,[4],inactive
COc1cc(NS(=O)(=O)c2ccc(C)cc2)c2ncccc2c1,Potency,[6],inactive
O=S(=O)(Nc1cccc2cccnc12)c1ccccc1O,Potency,[6],inactive
COc1cccc(Nc2ccc(N3CCN(C(C)=O)CC3)cc2)c1OC,Potency,[6],inactive
Cc1ccc(C)c(SC2=NS(=O)(=O)c3cc(C(=O)NCc4ccccc4)ccc32)c1,Potency,[6],inactive
O=C(O)c1ccc(Cc2c(-c3cccc(-c4ccccc4)c3)[nH]n(-c3nc(C(=O)O)cs3)c2=O)cc1,Potency,[6],inactive
O=C(O)c1cccc(-c2noc(-c3ccccc3Cl)n2)c1,Potency,[6],inactive
CC(C)(C)NS(=O)(=O)c1cccc(Nc2nn3c(=O)c4ccccc4nc3s2)c1,Potency,[1],22.5 µM (active)
same,Potency,[5],inactive
same,Potency,[4],11.3 µM (active)
O=[N+]([O-])c1ccc(S(=O)(=O)Nc2cnc3ccccc3c2)cc1,Potency,[1],inactive
same,Potency,[5],inactive
same,Potency,[4],inactive
COc1ccc(C2c3c(N)nc(CCc4ccccc4)nc3Oc3ccc4ccccc4c32)cc1OC (stereo not drawn),Potency,[1],inactive
same,Potency,[5],inactive
FC(F)(F)c1ccccc1-c1nc(NCc2ccc(-c3cccc4ccccc34)cc2)c2ccccc2n1,Potency,[6],inactive
Cc1cc(C)nc(NC(=S)N2CCN(c3ccc(F)c(Cl)c3)CC2)c1,Potency,[1],7.08 µM (active)
same,Potency,[5],inactive
same,Potency,[4],6.34 µM (active)
CCOCCCNC(=O)Nc1cc(C(=O)NCc2ccc(C(C)C)cc2)ccc1N1CCCC1,Potency,[1],0.726 µM (active)
same,Potency,[4],2.89 µM (active)
CC(=O)Nc1sc2c(c1-c1ccc(C#N)cc1)CCNC2,Potency,[1],inactive
same,Potency,[5],inactive
same,Potency,[4],inactive
O=C(O)c1cccc(-c2noc(-c3ccc(Cl)cc3)n2)c1,Potency,[6],inactive
COc1cccc(CNc2ccc(S(=O)(=O)Nc3ccccn3)cc2)c1O,Potency,[6],inactive
COc1ccc(O)c(-c2nc3ccccc3c(=O)n2Cc2ccccc2)c1,Potency,[6],inactive
COc1ccnc(NC(=S)N2CCN(c3ccc(Cl)cc3Cl)CC2)c1,Potency,[1],11.2 µM (active)
same,Potency,[4],5.65 µM (active)
C=C1CC[C@@H](O)[C@]2(C)CC[C@H]3C(=C)C(=O)O[C@@H]3[C@@H]12,Potency,[6],inactive
O=C1c2ccccc2C(=O)N1c1cccc(=O)[nH]1,Potency,[1],inactive
same,Potency,[5],inactive
same,Potency,[4],inactive
NC(Cc1c[nH]c2ccc(O)cc12)C(=O)O (stereo not drawn),Potency,[6],inactive
COc1cccc(Cn2ncc3c4sc(B(O)O)cc4n(C)c3c2=O)c1,Potency,[6],inactive
Cc1ccc(CN(C)c2ncnc3ccc(-c4ccc5c(c4)OCO5)cc23)o1,Potency,[1],15.8 µM (active)
same,Potency,[5],inactive
same,Potency,[4],8.96 µM (active)
CCC(=O)NC(c1ccco1)c1cc(Cl)c2ccccc2c1O (stereo not drawn),Potency,[6],inactive
COc1ccc(OC)c(N2C(=O)C(Cl)=C(N3CCCCC3)C2=O)c1,Potency,[6],inactive
COc1ccc2nc(-c3cccc(C)c3)sc2c1,Potency,[6],inactive
COc1ccc(NC(=O)c2cccnc2)cc1S(=O)(=O)Nc1ccc(Br)cc1,Potency,[1],inactive
same,Potency,[5],inactive
CC(=O)NC(c1cc(Cl)c2ccccc2c1O)C1CC1 (stereo not drawn),Potency,[6],inactive
Cc1cccc2c1NC(=O)/C2=C/c1cc(Cl)c(O)c(Cl)c1,Potency,[1],4 µM (active)
same,Potency,[5],inactive
Cc1ccnc(NC(=S)N2CCCC(Nc3cccc(C(F)(F)F)c3)C2)c1 (stereo not drawn),Potency,[6],inactive
COc1ccnc(NC(=S)N2CCN(c3cccc(Cl)c3Cl)CC2)c1,Potency,[1],10 µM (active)
same,Potency,[4],4 µM (active)
C=C1/C(=C/C=C2\CCC[C@]3(C)[C@@H]([C@H](C)/C=C/[C@H](O)C4CC4)CC[C@@H]23)C[C@@H](O)C[C@@H]1O,Potency,[6],inactive
C=C1C(=O)OC2/C=C(\CO)CC/C=C(\C=O)C(O)C(OC(=O)C(C)CC)C12 (stereo not drawn),Potency,[6],inactive
c1ccc2[nH]c(-c3ccc(NCc4ccc5c(c4)OCCO5)cc3)nc2c1,Potency,[6],inactive
CCOc1ccc(CCNC(C)=O)cc1OCC,Potency,[6],inactive
CN(C)c1cnc2c(O)ccc([S+](=O)([O-])Nc3ccccc3F)c2c1,Potency,[6],inactive
CC(O)c1ccc(-c2ccc3ncnc(NCc4nccs4)c3c2)o1 (stereo not drawn),Potency,[1],inactive
same,Potency,[5],inactive
same,Potency,[4],10.1 µM (active)
CC(C)(C)c1ccc(-c2nnc(NC(=O)Nc3ccc4ccccc4c3)s2)cc1,Potency,[1],10.1 µM (active)
same,Potency,[5],inactive
same,Potency,[4],11.3 µM (active)
O=C(Nc1nnc(-c2ccncc2)s1)Nc1ccc(Cl)c2ccccc12,Potency,[6],inactive
CN(C)CCN(Cc1ccc(-c2ccc(CNCCc3ccccc3)cc2)cc1)C(=O)CCC1CCCC1,Potency,[6],inactive
CC1=CC2=C(C)C(=O)[C@](C)(O)[C@H](O)C2=CO1,Potency,[6],inactive
COc1ccc(C2Nc3cccc4cccc(c34)N2)cc1,Potency,[6],inactive
CC(C)c1ccccc1-c1nccc(NCc2ccc(-c3cccnc3)cc2)n1,Potency,[6],inactive
C/C(=C\c1ccc2c(c1)OCO2)C1Nc2cccc3cccc(c23)N1,Potency,[6],inactive
same,Potency,[2],2.83 µM (active)
CNC(=O)c1ccccc1Nc1cc(Nc2ccc(N3CCOCC3)cc2OC)ncc1C(F)(F)F,Potency,[6],inactive
same,Potency,[2],3.57 µM (active)
Cc1ccnc(NC(=S)N2CCN(c3ccc(Br)cc3)CC2)c1,Potency,[6],inactive
O=C(O)c1ccc(-c2noc(-c3ccc(C(F)(F)F)cc3)n2)cc1,Potency,[6],inactive
CO[C@H]1c2cc(C(C)C)c(O)c(O)c2[C@@]23CCCC(C)(C)C2[C@@H]1OC3=O (stereo partly drawn),Potency,[6],inactive
same,Potency,[2],6.97 µM (active)
same,Potency,[3],6.97 µM (active)
Cc1ccc2nc3sc(C(=O)NCCc4cccnc4)cc3cc2c1,Potency,[6],inactive
same,Potency,[2],12.7 µM (active)
N#Cc1ccc(S(=O)(=O)Nc2cnccc2C(=O)Nc2nc(-c3ccccc3)cs2)cc1,Potency,[6],inactive
COc1ccc(C(O[C@@H]2O[C@H](CO)[C@@H](O)[C@H](O)[C@H]2O)C(CO)Oc2ccc(/C=C/CO)cc2OC)cc1O (stereo partly drawn),Potency,[6],inactive
COc1ccc(CNc2ccc(N3CCN(C(C)=O)CC3)cc2)cc1OC,Potency,[6],inactive
same,Potency,[2],12.7 µM (active)
same,Potency,[3],12.7 µM (active)
O=[N+]([O-])c1ccccc1S(=O)(=O)Nc1cccc2cccnc12,Potency,[6],inactive
same,Potency,[2],12.7 µM (active)
same,Potency,[3],0.712 µM (active)
COc1cncc(NC(=O)c2cccs2)c1,Potency,[6],inactive
same,Potency,[2],11.3 µM (active)
CC(=O)c1ccc(N2CCN(S(=O)(=O)c3cc4c(cc3Cl)NC(=O)C4)CC2)cc1,Potency,[6],inactive
same,Potency,[2],3.55 µM (active)
C=C1/C(=C/C=C2\CCC[C@@]3(C)C2CCC3[C@H](C)/C=C/[C@@H](O)C2CC2)C[C@@H](O)C[C@@H]1O (stereo partly drawn),Potency,[6],inactive
O=C1Nc2ccc(C(=O)c3ccco3)cc2/C1=C/c1cc(Cl)c(O)c(Cl)c1,Potency,[6],inactive
same,Potency,[2],14.1 µM (active)
same,Potency,[3],12.6 µM (active)
same,Potency,[5],inactive
Cc1ccc(-c2ccc(=O)n(CC(=O)NCCc3ccccc3)n2)cc1,Potency,[6],inactive
same,Potency,[2],0.447 µM (active)
same,Potency,[3],11.2 µM (active)
same,Potency,[5],inactive
CC(=O)NC(c1cc(Cl)c2ccccc2c1O)C(C)C (stereo not drawn),Potency,[6],inactive
same,Potency,[2],8.96 µM (active)
same,Potency,[3],20.1 µM (active)
CC(C)(C)OC(=O)N1CCN(c2ccc(NCc3ccc(-c4cc(C(F)(F)F)cc(C(F)(F)F)c4)o3)cc2)CC1,Potency,[6],inactive
CC(C)N1CCc2c(sc(NC(=O)c3ccccc3)c2-c2nc3ccccc3s2)C1,Potency,[6],22.4 µM (active)
same,Potency,[2],inactive
O=C(Nc1ccccc1C(=O)O)c1ccccc1,Potency,[6],inactive
Oc1ccc(/C=C/c2ccccc2)c2cccnc12,Potency,[6],inactive
same,Potency,[2],14.2 µM (active)
Fc1ccccc1-c1nc(-c2cccc(-c3nn[nH]n3)c2)no1,Potency,[6],inactive
COc1ccc2nc(-c3cccc(NC(C)=O)c3)sc2c1,Potency,[6],inactive
CC(=O)Nc1sc2c(c1-c1ccc(N[S+](C)(=O)[O-])cc1)CCNC2,Potency,[6],inactive
O=C(O)c1ccc(-c2noc(-c3ccc(Cl)cc3)n2)cc1,Potency,[6],inactive
CCC(=O)NC(c1cc(Cl)c2ccccc2c1O)C(C)C (stereo not drawn),Potency,[6],inactive
same,Potency,[2],12.7 µM (active)
same,Potency,[3],28.3 µM (active)
Oc1ccc(COCc2ccc(F)cc2)c2cccnc12,Potency,[6],inactive
same,Potency,[2],10.1 µM (active)
CC(=O)c1ccc(N2CCN(S(=O)(=O)c3ccc4c(c3)C(Cl)(Cl)C(=O)N4)CC2)cc1,Potency,[6],inactive
same,Potency,[2],2.82 µM (active) and 1.12 µM (active)
same,Potency,[3],6.34 µM (active)
O=C(O)c1cccc(-c2noc(-c3ccc(C(F)(F)F)cc3)n2)c1,Potency,[6],inactive
O=C(O)c1cccc(-c2noc(-c3ccccc3C(F)(F)F)n2)c1,Potency,[6],inactive
FC(F)(F)c1cc(-c2ccc(CNc3nc(-c4ccccc4C(F)(F)F)nc4ccsc34)cc2)ccn1,Potency,[6],inactive
O=C(NC(c1ccco1)c1cc(Cl)c2cccnc2c1O)c1cccs1 (stereo not drawn),Potency,[6],inactive
Cc1ccc(S(=O)(=O)Nc2cnccc2C(=O)Nc2ccc(N3CCOCC3)cc2)cc1,Potency,[6],inactive
same,Potency,[2],4 µM (active)
same,Potency,[3],6.34 µM (active)
C/C(=C\c1ccc(F)cc1)C1Nc2cccc3cccc(c23)N1,Potency,[6],inactive
CCC(=O)NC(c1ccco1)c1cc(Br)c2cccnc2c1O (stereo not drawn),Potency,[6],inactive
same,Potency,[2],12.7 µM (active)
same,Potency,[3],11.3 µM (active)
same,Potency,[5],inactive
c1csc(CNc2ccc(N3CCCCC3)cc2)c1,Potency,[6],inactive
same,Potency,[2],20.1 µM (active)
